ST2 IL33 inh – inhibitors of human ST2 (IL1RL1) binding to IL-33; Q01638; AlphaLISA ST2-Fc/biotin-IL-33 interaction, 1 h; inhibition, % for hits at 17 µM; hit rate 2.3% among 78,000; in the data active = inhibition above about 30%
Target sequence (Q01638 whole entry, looked up): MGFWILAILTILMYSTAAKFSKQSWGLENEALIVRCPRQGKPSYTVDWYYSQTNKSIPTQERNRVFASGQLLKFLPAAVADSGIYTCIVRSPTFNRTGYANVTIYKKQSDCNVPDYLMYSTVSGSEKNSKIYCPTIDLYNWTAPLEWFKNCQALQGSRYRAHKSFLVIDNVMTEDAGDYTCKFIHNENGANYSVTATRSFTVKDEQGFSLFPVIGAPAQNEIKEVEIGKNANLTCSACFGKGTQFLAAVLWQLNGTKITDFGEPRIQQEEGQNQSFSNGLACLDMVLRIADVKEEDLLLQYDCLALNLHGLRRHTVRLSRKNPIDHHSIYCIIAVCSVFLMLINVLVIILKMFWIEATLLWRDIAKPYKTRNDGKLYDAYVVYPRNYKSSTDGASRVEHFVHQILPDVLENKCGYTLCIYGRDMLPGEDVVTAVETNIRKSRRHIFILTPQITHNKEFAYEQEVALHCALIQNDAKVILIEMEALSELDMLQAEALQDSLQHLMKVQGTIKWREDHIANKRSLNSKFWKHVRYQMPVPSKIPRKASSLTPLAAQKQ
* = called active by the depositor; i = inactive. Only a selection was taken, and hits are over-represented in it overall.

SMILES	ST2 IL33 inh
CC(C)CSc1oc(-c2ccco2)nc1S(=O)(=O)c1ccc(F)cc1	i
CNC(=O)CN1C(=O)/C(=C/c2ccccc2C)Sc2ccccc21	i
O=C(CSc1nc2ccccc2[nH]1)NC1CC1	i
CCN(CC)CCCNC(=O)c1ccc2c(c1)N(Cc1cc(C)ccc1C)C(=O)CS2	i
N#Cc1c(N)n(-c2ccc(C(=O)O)cc2)c2nc3ccccc3nc12	36%*
CCOc1ccc(N2COc3ccc(OCC)cc3C2)cc1	i
COc1ccc(-c2noc([C@@H]3C[C@H](NS(=O)(=O)c4ccc(C)cc4)CN3C)n2)cc1	i
Cc1cc(C)c(S(=O)(=O)Nc2ccc3oc(=O)sc3c2)cc1C	i
CCNc1ccc(N)c(C)c1C	79%*
CCN(C/C=C/c1ccccc1)C(=O)c1c(C)nn(CC)c1C	i
COc1cc2c(cc1OC)C(C1=NC(C)(C)Cc3cc(OC)c(OC)cc31)=NC(C)(C)C2	i
CCOc1ccc(-c2nc3s/c(=C\c4ccc(F)cc4)c(=O)n3n2)cc1	i
CCOC(=O)c1sc2nc(C)nc(Nc3cccc(C)c3)c2c1C	i
Cc1ccc(NC(=O)c2cc3cc(Br)ccc3oc2=O)cc1C	i
COCC(=O)NC[C@@H]1C=C(C)[C@H](CC(=O)O)C[C@H]1C(C)C	32%*
Cc1cc(Cc2ccc(NC(=O)c3cccs3)c(C)c2)ccc1NC(=O)c1cccs1	i
Cc1ccc(CN(CCN(C)C)C(=O)C2[C@@H]3[C@H]4CC[C@H](C4)[C@H]23)s1 (stereo not given in full)	i
O=C(Nc1cccc(Cl)c1)C(O)c1ccccc1 (stereo not given)	i
Cc1ccc(S(=O)(=O)/C=C/C#N)cc1	i
O=C(Nc1ccc2nc(-c3ccccn3)c(-c3ccccn3)nc2c1)N1CCOCC1	i
N#C/C(=C\c1ccccc1)c1nc(-c2ccccc2)cs1	65%*
Cc1ccc(S(=O)(=O)N2CCN(c3nc(-c4cccs4)cs3)CC2)cc1	32%*
CCCNC(=O)CCSc1nc2nc(C)cc(C)n2n1	i
COc1cc(CN(C)C2CCN(C)CC2)cc([N+](=O)[O-])c1O	i
COCc1nc2c(c(=O)[nH]1)C1(CCCCC1)Cc1ccccc1-2	i
SMILES	ST2 IL33 inh
Cc1nnc(SCC(=O)NCc2cc(-c3ccco3)on2)s1	i
CCSc1nnc2n(C)c(=O)c3c(n12)-c1ccccc1CC31CCCCC1	i
O=C(Nc1ccc(F)c(F)c1)c1cnccn1	i
CCOc1ccc(-n2c(-c3ccco3)nc3c(cnn3-c3ccc(F)cc3)c2=O)cc1	33%*
Nc1cc(C(=O)NCCCc2nc3ccccc3s2)[nH]n1	i
O=C1CCC(=O)N1CCC(c1ccccc1)c1ccc2c(c1)OCO2 (stereo not given)	i
Cc1cccc(C(C)C)c1NC(=O)c1cncc(Br)c1	i
COCc1nc(N(C)Cc2cc(-c3cccnc3)no2)c2cnn(C)c2n1	i
Fc1ccc(Nc2nc(-c3ccc(Cl)cc3)cs2)cc1	i
COCCNC(=O)CSc1nc(-c2ccc3c(c2)OCO3)nc2cc(=O)[nH]n12	i
COC(=O)Oc1cc2oc(=O)sc2cc1Cl	i
CCN(C/C=C/c1ccccc1)C(=O)c1ccc(-n2cnnc2)cc1	i
CC(=O)c1cccc(NC(=O)O[C@@H]2CO[C@H]3[C@@H]2OC[C@@H]3NC(=S)Nc2ccccc2)c1	i
c1ccc(CNc2nc(-c3ccccn3)cs2)cc1	36%*
Cn1c(=NC(=O)c2ccc(S(=O)(=O)N3CCCC3)cc2)sc2cc(Cl)ccc21	i
Cc1[nH]nc(NN)c1Cl	55%*
CSc1ccc(C2C(C#N)=C(N)OC3=C2C(=O)CC(C)C3)cc1 (stereo not given)	i
CCCc1cc(NC2CC(=O)N(CCc3ccccc3)C2)nc(C)n1 (stereo not given)	i
Cc1c(-c2ccc(Cl)cc2)nc2ccccc2c1C(=O)N1CCCC1	i
Oc1ccccc1-c1nc2ccccc2[nH]1	i
CCn1nc(C)c(NC(=O)CNC(C)c2ccccc2-n2cccn2)c1C (stereo not given)	i
O=[N+]([O-])c1cccc(-c2noc([C@@H]3C[C@@H](O)CN3Cc3ccc(CO)o3)n2)c1	58%*
COC1CCN(C(=O)CC(c2cccc(O)c2)c2cccc(Cl)c2)CC1 (stereo not given)	i
CCOC(=O)c1c(C)n(-c2ccccc2)c2ccc(OC(=O)c3ccco3)cc12	i
Cc1cc2c(cc1[N+](=O)[O-])-c1ncccc1C2=Nc1ccccc1	32%*
SMILES	ST2 IL33 inh
CCOc1cc(C2C3=C(Nc4c2c(=O)n(C)c(=O)n4C)c2ccccc2C3=O)ccc1O (stereo not given)	i
CCCC12CN3CC(CCC)(CN(C1)C3c1cccs1)C2=O (stereo not given)	i
COc1cc(/C=C2/C(=O)NN(c3ccc(Cl)cc3)C2=O)cc([N+](=O)[O-])c1O	i
CCCCn1c(=N)n(CCOc2ccc(C)cc2)c2ccccc21	i
O=c1[nH]nc(C[N+](=O)[O-])c2ccccc12	30%*
CCC1CCC(NCc2cccc(OC)c2OC)CC1 (stereo not given)	i
O=[N+]([O-])c1ccc(N2CCOCC2)cc1NCc1ccco1	i
CCC(Sc1nncn1C)C(=O)Nc1nc(-c2ccccc2)cs1 (stereo not given)	i
Cc1cc(C)nc(NS(=O)(=O)c2ccc(Nc3nc(-c4sc(C)nc4C)cs3)cc2)n1	i
Cc1ccc(C2C3=C(Nc4c2c(=O)[nH]c(=O)n4C)c2ccccc2C3=O)cc1Cl (stereo not given)	32%*
COC(=O)c1cccc(NC(=S)N[C@H]2CO[C@H]3[C@@H]2OC[C@H]3OC(=O)Nc2ccc(C(C)C)cc2)c1	68%*
CCCCN(CC)CCNC(=O)c1cc2cc3ccc(Cl)cc3nc2o1	i
CC1=NN(c2ccc(Br)cc2)C(=O)/C1=C/c1cccs1	39%*
Cc1cc(NC(=O)c2cc(-c3ccc4c(c3)OCO4)on2)no1	i
O=C(O[C@@H]1Cc2c(O)cc(O)cc2O[C@@H]1c1cc(O)c(O)c(O)c1)c1cc(O)c(O)c(O)c1	31%*
COC(=O)[C@@H](NC1CCN(c2cccc(NC(=O)c3ccccc3OC)c2)CC1)C(C)C	i
COc1ccc(N(CC(N)=O)S(=O)(=O)c2ccccc2)cc1Cl	i
COc1ccccc1C(=O)Nc1cccc(-c2nc3ccccc3o2)c1	i
c1ccc(-c2nc(NC3CCCCC3)c3ccccc3n2)cc1	i
COc1ccc(N2C(=O)C(N3C(=O)c4ccc([N+](=O)[O-])cc4C3=O)C2c2ccc(F)cc2)cc1 (stereo not given)	i
CN1C[C@@H](NS(=O)(=O)c2ccccc2)C[C@H]1c1nc(-c2ccccc2)no1	i
COc1ccc(/C=C2\C(=O)N(c3ccc(Cl)c(C(=O)O)c3)N=C2C)cc1OC	i
CCC12CN3CC(CC)(CN(C1)C3c1cccc([N+](=O)[O-])c1)C2=O (stereo not given)	i
COc1ccc(C2=N/C(=C\c3cccc(OC)c3OC)C(=O)O2)cc1[N+](=O)[O-]	i
CC(=O)Nc1ccc(N2CCOCC2)cc1	i
COc1ccc(Nc2nc(Nc3ccc(OC)cc3)c([N+](=O)[O-])cc2[N+](=O)[O-])cc1	i
Cc1ccc(NC(=O)c2ccc(C)c(S(=O)(=O)Nc3ccccn3)c2)cc1	i
O=C(Nc1ccc2c(c1)OCO2)c1ccc(Br)cc1	i
CC(=O)c1ccc(N2N=C(C)/C(=C/c3ccc(-c4cccc([N+](=O)[O-])c4)o3)C2=O)cc1	i
CCOc1ccc(-c2cccc3ccnn23)nn1	i

Screening data: PubChem, Paczesny and Yang Labs, IUPUI and University of Michigan
